Source: PubChem (National Center for Advancing Translational Sciences (NCATS))
DT40 TDP1 CPT – qHTS for Inhibitors of human tyrosyl-DNA phosphodiesterase 1 (TDP1): qHTS in cells in presence of CPT. chicken DT40 Tdp1-/-;hTDP1 cells + 20 nM CPT, ATP luminescence, 48 h. hit rate 12% among 420,000. AID 686979, 2013. Potency, µM (highest dose often 46.2 µM), without a hit: at the highest dose activity change, negative = growth inhibition, actives largely listed as inhibitors; also: potency is read from the fitted curve at half-maximal effect; nearly all actives have a fitted effect of over 55% in size
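Cell growth measured by CellTiter-Glo luminescence after a minimum 48 h, 37 C compound exposure with 20 nM CPT in Tdp1-knockout DT40 cells stably expressing hTDP1, seeded 400/well; qHTS titration format.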
DT40 TDP1 no CPT – qHTS for Inhibitors of human tyrosyl-DNA phosphodiesterase 1 (TDP1): qHTS in cells in absence of CPT; Potency, µM (series often up to 46.2 µM), inactives show at the top dose activity change, negative = growth inhibition, actives largely listed as inhibitors; hit rate 15% among 420,000; AID 686978, 2013; DT40 Tdp1-/- hTDP1 cells, no CPT, ATP luminescence, 48 h; also: potency is read from the fitted curve at half-maximal effect; nearly all actives have a fitted effect of over 55% in size
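Chicken DT40 Tdp1-/- cells stably complemented with human TDP1 were seeded at 400 cells/well with DMSO in place of 20 nM camptothecin. After compound pinning, cells grew at least 48 hr at 37 °C; viability read by CellTiter-Glo luminescence.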
ALOX12 inh – Primary qHTS assay for inhibitors of human arachidonate 12S-lipoxygenase (ALOX12): Round 2; Potency, µM (top dose mostly 108 µM), without a hit: top-dose activity change, negative = inhibition, hits mostly inhibitors; purified 12hLO, xylenol orange hydroperoxide absorbance; Polyunsaturated fatty acid lipoxygenase ALOX12 (Homo sapiens), P18054; hit rate 1.1% among 580,000; also: potency is read from the fitted curve at half-maximal effect
Target sequence (P18054 whole entry, looked up): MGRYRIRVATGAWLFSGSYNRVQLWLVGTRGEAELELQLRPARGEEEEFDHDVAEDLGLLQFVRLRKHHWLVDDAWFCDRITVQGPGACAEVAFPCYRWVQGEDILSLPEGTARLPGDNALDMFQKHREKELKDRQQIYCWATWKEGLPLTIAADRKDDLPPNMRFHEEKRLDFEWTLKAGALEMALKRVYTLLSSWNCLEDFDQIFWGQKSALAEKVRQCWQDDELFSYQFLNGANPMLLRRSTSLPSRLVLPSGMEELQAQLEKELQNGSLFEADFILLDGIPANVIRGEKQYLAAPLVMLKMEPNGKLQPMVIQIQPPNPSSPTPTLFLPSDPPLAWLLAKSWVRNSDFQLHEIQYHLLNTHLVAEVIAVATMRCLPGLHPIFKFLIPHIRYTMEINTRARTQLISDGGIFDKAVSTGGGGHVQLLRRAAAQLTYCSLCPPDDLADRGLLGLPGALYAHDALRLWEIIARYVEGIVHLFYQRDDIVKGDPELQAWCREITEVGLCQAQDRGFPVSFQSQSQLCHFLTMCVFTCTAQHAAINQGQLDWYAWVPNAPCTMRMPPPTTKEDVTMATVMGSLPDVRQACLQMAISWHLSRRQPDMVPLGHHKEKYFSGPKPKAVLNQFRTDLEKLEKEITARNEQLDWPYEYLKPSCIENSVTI
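Hydroperoxide product was detected by ferrous iron/xylenol orange as the 573 to 405 nm absorbance ratio. Arachidonic acid at 40 uM (final) was turned over for 30 min at room temperature by 150 nM human 12hLO, pH 7.0 Hepes buffer, after 15 min compound preincubation.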
HT1080 IDH1KD tx – qHTS for induction of synthetic lethality in tumor cells producing 2HG: qHTS for the HT-1080-IDH1KD cell line. HT-1080 IDH1 knockdown viability, ATP luminescence, 48 h. Potency, µM (titrated, usually from 46.1 µM), inactives show at the top dose activity, negative = toxicity, hits mostly cytotoxic. hit rate 2% among 360,000. AID 686971, 2013;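 also: potency is read from the fitted curve at half-maximal effect; 0% = DMSO wells and -100% = cell-free medium wells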
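HT-1080-IDH1KD cells (IDH1 knocked down), 750/well in RPMI with 5% FBS, treated with compound 48 h at 37 degrees C. Viability by CellTiter-Glo luminescence, normalised to DMSO and no-cell wells; concentration-response curves classed.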
IL1B secr inh – qHTS for Inhibitors of Inflammasome Signaling: IL-1-beta AlphaLISA Primary Screen. THP-1 LPS/ATP IL-1B secretion, AlphaLISA, 16 h; stronger effect = lower value. activity change, % at 57.5 µM. hit rate 4.7% among 360,000; in the data active = activity change below about -50%; inconclusive = mostly about -30% to -49%
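THP-1 cells pretreated 1 hr with compounds (up to 57.5 uM final), then stimulated with LPS (250 ng/mL final) plus ATP (1.25 mM final); secreted IL-1B measured by AlphaLISA after 16 hr, decreased signal indicating inhibition.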
HT1080NT lethal – qHTS for induction of synthetic lethality in tumor cells producing 2HG: qHTS for the HT-1080-NT fibrosarcoma cell line. AID 686970, 2013. hit rate 1.6% among 360,000. Potency, µM (doses to about 46.1 µM), inactives show at the highest dose activity, negative = less viability, actives largely listed as cytotoxic. HT-1080-NT fibrosarcoma viability, CellTiter-Glo ATP luminescence, 48 h;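 also: NT is the 2HG producing partner of a matched IDH1 knockdown line; potency is read from the fitted curve at half-maximal effect; 0% = DMSO-treated cells and -100% = media-only wells without cells; nearly all actives have a fitted effect of over 55% in size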
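Read-out is CellTiter-Glo luminescence after 10 minutes at room temperature, following 48 hours' compound treatment of HT-1080-NT cells (750 cells/well, RPMI, 5% FBS, 37 degrees C).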
* = called active by the depositor; u = inconclusive; x = not tested or not shown; [ ] = dose if it differs, or a comment. This is one part of a sample in which hits are shown more often than they occur. Unless noted, calls follow the shape of the dose curve; as a rule, active = well fitted curve in the direction sought with a large enough effect; inconclusive = small, poorly fitted or top-dose-only effect, or another doubt; inactive = no such curve, though single readings can be large; an effect the other way counts as inactive or inconclusive. Unless noted, % is scaled to controls: 0 for no effect and ±100 for the full control effect.

SMILES	DT40 TDP1 CPT	DT40 TDP1 no CPT	ALOX12 inh	HT1080 IDH1KD tx	IL1B secr inh	HT1080NT lethal
Cc1ccc(CNC(=O)CCn2ccc3cc(S(=O)(=O)N4CCCC4)ccc32)cc1	u	u	-17%	-19%	13	-13%
COc1ccc(/C=N/OCC(=O)NC(c2ccccc2)c2ccccc2)cc1OC	5.2µM*	6.5µM*	-2%	-14%	0	-7%
COc1ccc(-c2cnnc(N/N=C/c3ccc(O)cc3)n2)cc1	u	12µM*	2%	-13%	u	-15%
CCc1ccc2c(c1)NC(c1cccnc1)=NC(c1ccc(C(C)(C)C)cc1)=N2	18µM*	u	-7%	x	x	x
O=[N+]([O-])c1ccc2c(OCc3nnc(-c4ccccc4Br)o3)ncnc2c1	u	13µM*	5%	u	38	u
COc1ccc(C(C)=O)cc1CC(=O)Nc1cc(C)ccc1C	x	x	-9%	x	x	x
COc1ccc(OC)c(CCNC(=O)c2cnn(-c3ccccc3)c2C2CCN(C(=O)OC(C)(C)C)CC2)c1	13µM*	23µM*	2%	x	x	x
CC(=O)C1=CCC(c2cccc(Cl)c2)N(S(=O)(=O)c2ccc(C)cc2)C1 (stereo not drawn)	15µM*	10µM*	-66%	15µM*	-85*	u
C=CCn1c(=O)c2ccccc2n2c(SCC(=O)O)nnc12	4%	4%	-100%	-3%	7	10%
C=CCNC(=O)Nc1ccc(CC#N)cc1	x	x	-2%	x	x	x
COc1ccc(/C=N/NC(=O)c2nc(-c3ccccc3)n(-c3ccccc3)n2)cc1	10%	3%	-6%	9%	-2	0%
O=C(C1CC=CC1)N1CCc2nn(Cc3ccccc3)c(=O)n2CC1	x	x	37%	x	x	x
CN(C)c1ccc2c(O)cc(=O)n(C)c2c1	15µM*	16µM*	-8%	u	33	6%
OCC1(CCc2ccccc2)CCN(Cc2cc(Cl)ccc2O)CC1	4%	-24%	-4%	u	-85*	-29%
CCN1c2cc(C(=O)N3CCC(C(N)=O)CC3)ccc2C(=O)N2CCCCCC21 (stereo not drawn)	x	x	24%	x	x	x
Cc1csc(NC(=O)c2ccccc2O)n1	-15%	-26%	295%	-5%	49	-2%
CN1CCN(c2ncnc3sc(-c4ccccc4)cc23)CC1	u	u	-28%	7%	-60*	-2%
COc1ccc(S(=O)(=O)Oc2ccc3c(c2)O/C(=C\c2ccccc2)C3=O)cc1	x	x	-7%	x	x	x
COc1ccc(CN(C)C(=O)c2ccc3oc(C)cc3c2)c2cccnc12	x	x	68%	x	x	x
C=CCn1c(SCC(=O)Nc2ccc(Br)cc2)nc(O)cc1=O	-11%	11%	3.2µM*	-13%	10	-15%
C[C@@H]1CNCCN1S(=O)(=O)c1cccc2cnccc12	u	30µM*	u	x	x	x
COc1ccc(C)cc1N1CC(O)=C(c2nc3ccccc3s2)C1=N	x	x	28%	x	x	x
Cc1ccc(NC(=O)CSc2nc3nccnc3c(=O)n2CCc2c[nH]c3ccccc23)c(C)c1	12µM*	12µM*	-15%	x	x	x
COc1cc(C2C3=C(COC3=O)Oc3cc4c(cc32)OCO4)cc(OC)c1O (stereo not drawn)	0.15µM*	0.65µM*	-46%	u	15	0.46µM*
O=C1Nc2ccc(Br)cc2/C1=N\N=C\C1=C(N2CCOCC2)C(=C/c2ccccc2)/CC1	u	10µM*	u	4%	16	1%
SMILES	DT40 TDP1 CPT	DT40 TDP1 no CPT	ALOX12 inh	HT1080 IDH1KD tx	IL1B secr inh	HT1080NT lethal
NS(=O)(=O)c1ccc(N=Nc2c(O)ccc3ccccc23)cc1	-13%	u	-14%	1%	-29	u
COc1ccccc1NC(=O)c1oc2ccccc2c1NC(=O)C1CC1	u	u	0%	u	0	-30%
CCOc1ccc(C(=O)CSc2nc3cc(C(=O)NCC(C)C)ccc3c(=O)n2CCOC)cc1	x	x	4%	x	x	x
Fc1cccc(F)c1-c1csc(NCc2ccco2)n1	x	x	-4%	x	x	x
O=c1c(-c2ccccc2)coc2c(CN3CCCCC3)c(O)ccc12	-26%	-18%	0%	11%	-4	9%
CCOC(=O)c1ccc(NC(=O)C2CC2)cc1	8.2µM*	6.5µM*	-21%	2%	0	-22%
N/C(=N\OC(=O)c1cccc2ccccc12)c1ccccn1	u	u	0%	26µM*	30	u
Cc1ccc(C(c2cccc([N+](=O)[O-])c2)c2ccc(C)s2)s1	x	x	24%	x	x	x
CCc1nc2ccc(C(=O)NCc3ccc4c(c3)OCO4)cn2c1N(C)CCC(C)C	u	15µM*	-12%	u	0	u
CCCc1ccc(C(=O)NC(=O)c2ccccc2O)cc1	2.3µM*	2.9µM*	148%	u	34	u
C/C(=N\Nc1ccc([N+](=O)[O-])cc1)c1cccc(N)c1	u	21µM*	u	-4%	-29	-4%
COc1ccc(OC)c(C2CCCN2CC(=O)N2CCN(c3cccc(C)c3)CC2)c1 (stereo not drawn)	x	x	0%	x	x	x
Cc1ccc(Cn2ncc(Cl)c(Cl)c2=O)cc1	5.2µM*	3.3µM*	0%	u	-103*	u
CCc1ccc2oc(=O)cc(CN3CCN(Cc4ccccc4)CC3)c2c1	u	21µM*	-8%	-2%	9	-12%
O=C(Nc1ccccc1-c1ccccc1)c1ccncc1	x	x	-25%	x	x	x
C=CCn1c(C)cc(C(=O)COC(=O)c2ccc3c(c2)NC(=O)CS3)c1C	u	16µM*	14%	-25%	u	-25%
Cc1cccc(C)c1-n1nnnc1SCC(=O)N(Cc1ccco1)C1=CCCCC1	x	x	-52%	x	x	x
C1CN(CC23CC4CC(CC(C4)C2)C3)CCO1	-21%	16µM*	126%	-5%	-1	3%
O=C(/C=C/c1ccc(Cl)cc1Cl)Nc1cccc(S(=O)(=O)NC2=NCCCCC2)c1	-5%	u	7%	u	-69*	-17%
